The list is not random: actives were taken first. Their share in the collection is about 1.2%.
PKA-R1A act = activators of PKA-R1A holoenzyme, primary screen, biochemical, fluorescence polarization, Cy5-IP20, bovine R1A, mouse PKAc | AID 504707, 2011 | PKA-R1A dissociation; scaled: DMSO 0%, 113 µM cGMP 100% | cAMP-dependent protein kinase type I-alpha regulatory subunit (Bos taurus) + … | 340,000 tested, 0.083% active | activation, % at 11.4 µM;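 active = percent activation above the mean of all tested compounds plus 3 SD, cut at about 19% in these data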;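 also: higher means more PKAc released from R1A so a rise in polarization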
PG9 binder = binders of HIV-1 gp120 antibody PG9, primary screen, biochemical, TR-FRET; TR-FRET gp120-PG9 antibody binding; HIV-1 gp120 / PG9 antibody interaction; inhibition, % at 6.7 µM; 360,000 tested, 0.43% active; in the data active = inhibition above about 8.5%
PKA-R2B activ = activators of PKA-R2B holoenzyme, primary screen, biochemical, fluorescence polarization, Cy5-IP20, human. PKA-R2B holoenzyme dissociation; R2B truncated from residue 108, S112A mutant; 0% DMSO only, 100% 113 µM cGMP. activation, % at 11.4 µM. 340,000 tested, 0.079% active;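 active = activation above a cutoff set at the mean over all compounds plus 3 SD, cut at about 18% in these data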;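 also: higher means more holoenzyme dissociation and a rise in polarization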
Rev-erbA mod = modulators of Rev-erb alpha DNA binding, primary screen, biochemical, FITC-DNA, fluorescence polarization, uHTS. Nuclear receptor subfamily 1 group D member 1 (Homo sapiens), P20393. Rev-erbα–FITC-DNA binding, 90 min. activity, % at 10 µM. 370,000 tested, 0.79% active;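 active = activity above about 14%, limit read from the data; passing the limit was not always enough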
Target sequence (P20393 whole entry, looked up): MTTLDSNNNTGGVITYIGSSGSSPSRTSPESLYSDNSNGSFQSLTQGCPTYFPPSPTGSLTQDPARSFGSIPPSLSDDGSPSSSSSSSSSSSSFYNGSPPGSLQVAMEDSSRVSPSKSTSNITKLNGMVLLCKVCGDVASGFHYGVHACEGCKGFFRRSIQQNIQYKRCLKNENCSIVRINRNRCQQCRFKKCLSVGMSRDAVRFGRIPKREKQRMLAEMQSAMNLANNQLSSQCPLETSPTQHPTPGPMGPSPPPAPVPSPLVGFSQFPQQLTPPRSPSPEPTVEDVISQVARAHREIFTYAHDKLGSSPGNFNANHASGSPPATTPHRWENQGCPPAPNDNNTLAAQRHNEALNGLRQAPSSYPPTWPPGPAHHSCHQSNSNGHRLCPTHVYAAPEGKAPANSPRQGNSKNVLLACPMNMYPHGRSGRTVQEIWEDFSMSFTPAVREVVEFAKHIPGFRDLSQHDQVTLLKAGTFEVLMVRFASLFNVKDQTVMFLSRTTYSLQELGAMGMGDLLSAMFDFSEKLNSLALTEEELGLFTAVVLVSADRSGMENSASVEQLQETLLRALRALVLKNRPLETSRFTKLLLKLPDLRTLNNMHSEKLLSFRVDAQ
R1A FP artifact = FP signal interference without PKA proteins, confirmation, artefact control for PKA-R1A activator project, biochemical, fluorescence polarization, triplicate. activation, % at 11.4 µM. shares compounds with PKA-R1A act. 280 tested, 7% active. Cy5-IP20 peptide alone, fluorescence polarization artifact counterscreen;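 active = mean activation over triplicate runs exceeds the adjusted cutoff derived for the parent primary screen, cut at about 19% in these data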;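 also: no PKA protein present so any polarization rise reflects compound interference; higher means stronger polarization artifact and likely false positive in parent screen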
PKA-R1A act conf = activators of PKA-R1A holoenzyme, confirmation, biochemical, fluorescence polarization, Cy5-IP20, triplicate | shares compounds with PKA-R1A act | 280 tested, 9% active | activation, % at 11.4 µM | PKA-R1A holoenzyme dissociation | AID 504800, 2011;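 active = mean activation over replicate wells exceeds the adjusted hit threshold taken from the earlier primary screen, cut at about 20% in these data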
A number is an active result; i = inactive; nt = no result given.

SMILES | PKA-R1A act | PG9 binder | PKA-R2B activ | Rev-erbA mod | R1A FP artifact | PKA-R1A act conf
CN(C)c1ccc(Cc2ccc(N(C)C)cc2)cc1 | 21 | i | i | i | i | i
Cc1ccc(-n2c(SCC(=O)Nc3cc(C)on3)nc3c([nH]c4ccccc43)c2=O)cc1 | i | i | i | i | nt | nt
O=C(N/N=C\c1ccc(Cl)s1)c1cccs1 | 20 | i | i | i | i | i
CC1Cc2ccccc2N1C(=O)CSc1ncccn1 (stereo not given) | i | i | i | i | nt | nt
O=C(O)C(=O)Nc1cccc(-c2nn[nH]n2)c1 | nt | nt | nt | i | nt | nt
CNC(=O)/C(C#N)=C/c1c(N2CCN(c3ccc(OC)cc3)CC2)nc2c(C)cccn2c1=O | i | i | i | i | nt | nt
Cc1ccc(S(=O)(=O)NC(=O)NC(C)Cc2ccccc2)cc1 (stereo not given) | 22 | i | i | i | i | i
COc1ccc(CSc2nnc(SCC(=O)Nc3ccc4c(c3)OCO4)s2)cc1 | nt | nt | nt | i | nt | nt
CC1(C)Cc2c(sc3nnn(Cc4ccc(Cl)cc4)c(=O)c23)CO1 | i | i | i | i | nt | nt
C=CCN(C(=O)[C@@H](C)[C@@H](O)c1ccc(Cl)cc1)c1ccccc1 | nt | nt | nt | i | nt | nt
Cc1nn2c(NCC(C)C)c3c(nc2c1-c1ccccc1)CCC3 | 20 | nt | i | nt | i | i
C#CCOCCOCCOCCNc1nc(N2CCN(C(=O)[C@H]([C@@H](C)CC)n3cc([C@@H](N)CC(C)C)nn3)CC2)nc(N2CCN(C(=O)[C@H](CCCCN)n3cc([C@@H](N)CO)nn3)CC2)n1 | 20 | nt | i | nt | i | i
Cc1ccc(NC(=O)C2CC(=O)n3c(nc4ccccc43)N2)cc1C (stereo not given) | 19 | i | i | i | i | i
CCOC(=O)[C@]12CCCC3=C1N(CCC3)C(=O)[C@@H](CC(=O)NCCCCc1ccccc1)C2 | nt | nt | nt | i | nt | nt
O=C(CCCCCN1C(=O)C2C3C=CC(C3)C2C1=O)N1CCN(c2ncccn2)CC1 (stereo not given) | nt | nt | nt | i | nt | nt
CCc1cccc(C)c1NC(=O)CSc1nc(-c2ccccc2F)nc2nc[nH]c12 | i | i | i | i | nt | nt
COc1cccc([C@H]2NC(=O)C/C=C/[C@@H](C)[C@@H](c3cccc(OC)c3)NC(=O)C/C=C/[C@H]2C)c1 | nt | nt | nt | i | nt | nt
Cc1ccc(CNC(=O)CN(c2ccc(Cl)cc2)S(C)(=O)=O)cc1 | 21 | i | i | i | i | i
CN1C2=N[C@@H](c3ccc4c(c3)OCO4)CC(=O)N2/C(=C\c2ccccc2)[C@H]1c1ccccc1 | nt | nt | nt | i | nt | nt
COC(=O)CNC(=O)COc1ccccc1 | 20 | i | i | i | i | i
COC(=O)c1cccc(Cn2ccc3ccc(-c4ccc5ccn(C(=O)c6ccccc6)c5c4)cc32)c1 | nt | nt | nt | i | nt | nt
Cc1coc2c(C)c3oc(=O)c(CCC(=O)NCc4ccccn4)c(C)c3cc12 | 20 | i | i | i | i | i
CC(OC(=O)c1ccco1)C(=O)Nc1ccc(Cl)cn1 (stereo not given) | i | i | i | i | nt | nt
CC(OC(=O)c1ccccc1O)C(=O)Nc1ccc(Cl)cn1 (stereo not given) | 19 | i | i | i | i | i
CC(NC(=O)CSc1nc2c(c(C(F)(F)F)n1)CCc1ccccc1-2)c1ccccc1 (stereo not given) | 19 | i | i | i | i | i
SMILES | PKA-R1A act | PG9 binder | PKA-R2B activ | Rev-erbA mod | R1A FP artifact | PKA-R1A act conf
C[C@@H]1CN([C@@H](C)CO)C(=O)c2cccc(NC(=O)Nc3cccc4ccccc34)c2O[C@H]1CN(C)S(=O)(=O)c1ccc(Cl)cc1 | nt | nt | nt | i | nt | nt
CCn1c(SCC(=O)NCc2ccccc2)nc2ccccc2c1=O | i | i | i | i | nt | nt
Cc1cc(C)c(S(=O)(=O)Cc2ccccc2)c(=O)[nH]1 | 21 | i | i | i | i | i
COc1ccc(-c2[nH]n(-c3ccc([N+](=O)[O-])cc3)c(=O)c2C=NCC2CCCO2)cc1 (stereo not given) | 20 | i | i | i | i | i
Cc1cc(NCCO)nc(-n2nc(C)cc2C)n1 | 22 | i | i | i | i | i
COc1ccc2c(-c3ccccc3)cc(SCC(N)=O)nc2c1 | i | i | i | i | nt | nt
CN(Cc1ccccc1F)C(=O)C1C2C=CC3(CN(Cc4ccccc4)C(=O)C13)O2 (stereo not given) | nt | nt | nt | i | nt | nt
CN(C)CC(=O)N[C@H]1C[C@@H]2O[C@@H](CO)CC[C@@H]2O[C@@H]1CCc1ccc(-c2ccc(F)cc2)cc1 | nt | nt | nt | i | nt | nt
Cc1cccc(NS(=O)(=O)c2c(C(=O)N3CCCC3)c(C)n(C)c2C)c1 | 21 | i | i | i | i | i
COc1ccc(S[C@]2(C(=O)N3CCOCC3)CC(=O)N(S(=O)(=O)c3ccc(F)cc3)[C@@H]2c2ccc(OC)cc2)cc1 | nt | nt | nt | i | nt | nt
C#CCOCCOCCOCCNc1nc(N2CCOCC2)nc(N2CCN(C(=O)[C@H](CCC(=O)O)n3cc(C(N)CO)nn3)CC2)n1 (stereo not given in full) | nt | nt | nt | i | nt | nt
C#CCN1CC(N(C)CCOC(=O)CSc2ccccc2)CS1(=O)=O (stereo not given) | nt | nt | nt | i | nt | nt
Cc1cc(/C=C(\C#N)c2nc3ccccc3[nH]2)c(C)n1C | i | i | i | i | nt | nt
O=c1[nH]c(SCc2n[nH]c(=S)n2-c2ccccc2)nc2ccccc12 | i | i | i | i | nt | nt
Cn1c(SC2CCCC2)nnc1-c1ccco1 | nt | nt | nt | i | nt | nt
CC1C(=O)N(Cc2cn(CCC3OCCO3)nn2)CCS(=O)(=O)N1Cc1ccc(-c2ccc(F)cc2)cc1 (stereo not given) | 20 | i | i | i | i | i
CC(CCC(=O)O)C1CC[C@@]2(C)C3C(=O)CC4C(C)(C)C(O)CC[C@]4(C)C3C(=O)C[C@]12C (stereo not given in full) | 20 | i | i | i | i | i
CC(OC(=O)CCOc1ccccc1)C(=O)Nc1ccc(Cl)cn1 (stereo not given) | 22 | i | i | i | i | i
CCc1noc(C)c1C(=O)N(CC)CC(=O)Nc1cc(Cl)ccc1C | 19 | i | i | i | i | i

Screening results (PubChem BioAssay)
